Source: PubChem BioAssay (Tox21)
Inconclusive results are not listed. Where a call stands in place of a potency, no number is given. The source made the active and inactive calls. Calls come from the whole dose curve; as a rule, active = well fitted cell-killing curve with a large enough effect in the repeat runs; inconclusive = weak or mixed curves; inactive = flat fitted curve, though single readings scatter.

Experiment: qHTS assay to identify small molecule antagonists of the estrogen related receptor (ERR) signaling pathway from Tox21 library - cell viability counter screen (AID 1224834); note: nearly all actives have a fitted effect of over 30% in size
Details: ERR reporter cells viability, CellTiter-Fluor, 17.5 h; series mostly up to 92.4 µM
From the text: National Center for Advancing Translational Sciences [NCATS]
NIH Chemical Genomics Center [NCGC]
U.S. Environmental Protection Agency [EPA]
National Institutes of Environmental Health Sciences [NIEHS]
National Toxicology Program [NTP]
U.S. Food and Drug Administration [FDA]
Estrogen related receptors (ERRs), the first orphan nuclear receptors discovered, play an important role in the control of cellular energy metabolism. ERRs are required for high-energy production in response to the environmental challenges. ERR-alpha was also identified as an adverse marker for breast cancer progression; ERR-alpha-positive tumors have a poor prognosis. To screen and to identify environmental compounds that perturb the ERR signaling pathways could provide valuable information for potential therapeutic or preventive measures in the treatment of metabolic disease. To differentiate true ERR antagonists or agonist from cytotoxic substances, the assay is multiplexed with cell viability assay.
Tox21 Assay Protocol Summary:
The ERR cells were dispensed at 2,000 cells/5 ul/well in 1536-well white plates using a Multidrop dispenser. After the assay plates were incubated at a 37 C/5% CO2 incubator for 6 hours, 23 nL of compounds dissolved in DMSO, positive and negative controls or DMSO only was transferred to the assay plate by a pin tool. The plates were incubated at 37 C for 17.5 hours. 1 ul/well of CellTiter-Fluor reagent was added into the assay plates using a Flying Reagent Dispenser. After 30-minute incubation at 37 C/5% CO2, the fluorescence intensity in the plates was measured using a ViewLux plate reader.

| SMILES | Potency |
| --- | --- |
| CC1(C)OC[C@@H](COC(=O)CCc2ccc(OC[C@@H](O)CNCCNC(=O)N3CCOCC3)cc2)O1 | inactive |
| OCCCCCO | inactive |
| CCCC[N+](C)(CCCC)CCCC | inactive |
| CC1CCC(CO)CC1 (stereo not given) | inactive |
| CCCCOCCOC(=O)COc1cc(Cl)c(Cl)cc1Cl | inactive |
| CCOC(=O)C(=O)CCCCCCl | inactive |
| CCCn1cc[n+](C)c1C | inactive |
| c1coc(CNc2ncnc3nc[nH]c23)c1 | inactive |
| COc1ccc2cc1Oc1cc3c(cc1OC)CC[N+](C)(C)[C@H]3Cc1ccc(cc1)Oc1c(OC)c(OC)cc3c1[C@@H](C2)[N+](C)(C)CC3 | inactive |
| Cc1ccnc(NS(=O)(=O)c2ccc(N)cc2)n1 | inactive |
| CCOc1ccccc1OCC | inactive |
| O=C(O)CNC(=O)c1ccccc1 | inactive |
| COc1ccccc1OCC1CNC(=O)O1 (stereo not given) | inactive |
| C1CCC2(CCCCO2)OC1 | inactive |
| CC(C)(C)c1ccc(-c2ccc(C(C)(C)C)cc2)cc1 | inactive |
| CCCC(C)C(=O)OCC (stereo not given) | inactive |
| NC(=O)Cc1cccc2ccccc12 | inactive |
| CCOC(=O)c1ccccc1 | inactive |
| NC(=O)NC1N=C([O][Al])NC1=O (stereo not given) | inactive |
| O=C(CO)[C@@H](O)[C@H](O)[C@@H](O)CO | inactive |

| SMILES | Potency |
| --- | --- |
| Nc1ccncc1N | inactive |
| CCCO[Si](OCCC)(OCCC)OCCC | inactive |
| O=Cc1cccc(Br)c1 | inactive |
| CC(C)C1CCC(O)CC1 (stereo not given) | inactive |
| CC(C)COC(=O)c1ccc(N)cc1 | inactive |
| CN(C)CCCCCCN(C)C | inactive |
| CO/N=C(\C(=O)N[C@@H]1C(=O)N2C(C(=O)O)=C(CSc3nc(=O)c(O)nn3C)CS[C@H]12)c1csc(N)n1 | inactive |
| CCOc1c(N2CCOCC2)cnn(C)c1=O | inactive |
| COc1cc(C)nc(-n2nc(C)cc2OC)n1 | inactive |
| [O-][n+]1cccc(CO)c1 | inactive |
| CCCOC(=O)CC | inactive |
| CN(C)C(=O)Oc1cccc([N+](C)(C)C)c1 | inactive |
| CC12CCC(C(=O)C1=O)C2(C)C (stereo not given) | inactive |
| CC(C)CC(C)(N)C#N (stereo not given) | inactive |
| CN(C)CCN(C)CCN(C)C | inactive |
| C=C(C)C(=O)OCCOCCOCCOCCOC(=O)C(=C)C | inactive |
| Cc1coc2ccccc2c1=O | inactive |
| CCCCCCCCCC[N+](C)(C)[O-] | inactive |
| NCCCC[C@H](N[C@@H](CCc1ccccc1)C(=O)O)C(=O)N1CCC[C@H]1C(=O)O | inactive |
| COc1cc(C(=O)NCc2ccc(OCCN(C)C)cc2)cc(OC)c1OC | inactive |
